The list is not random: actives were taken first. Their share in the collection is about 18%.
CtBP-E1A blk: blocks the CtBP interaction with E1A; AlphaScreen GST-E1A/His-CtBP binding, 1536-well; hits give low values; activity change, % (test concentration not listed); 340,000 compounds, 0.49% hits; in the data active means activity change below about -65%; inconclusive means mostly about -30% to -63%
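AlphaScreen with 125 nM GST-E1A and 125 nM His-CtBP (5X stocks) in Tris pH 8.0, 300 mM NaCl, BSA, Tween 20, TCEP. Compounds preincubated 2 h at 37 deg C, then glutathione donor/nickel acceptor beads added for 1 h at 37 deg C in dark.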
DT40 TDP1 no CPT: qHTS for Inhibitors of human tyrosyl-DNA phosphodiesterase 1 (TDP1): qHTS in cells in absence of CPT; 420,000 compounds, 15% hits; Potency, µM (series often up to 46.2 µM), hits mostly inhibitors; DT40 Tdp1-/- hTDP1 cells, no CPT, ATP luminescence, 48 h; further: nearly all actives have a fitted effect of over 55% in size
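Readout: luminescence from CellTiter-Glo after 30 min in the dark at RT. Cells: DT40 Tdp1-/- with stable hTDP1, 400/well. Exposure: compounds alone, ≥48 hr, 37 °C.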
TDP1 inh: blocks human tyrosyl-DNA phosphodiesterase 1 | recombinant TDP1, AlphaScreen DNA substrate cleavage | Potency, µM (titrated, usually from 130 µM), usual class: inhibitors | 350,000 compounds, 0.28% hits | AID 485290; further: nearly all actives have a fitted effect of over 40% in size
Target sequence (Q9NUW8 whole entry, looked up): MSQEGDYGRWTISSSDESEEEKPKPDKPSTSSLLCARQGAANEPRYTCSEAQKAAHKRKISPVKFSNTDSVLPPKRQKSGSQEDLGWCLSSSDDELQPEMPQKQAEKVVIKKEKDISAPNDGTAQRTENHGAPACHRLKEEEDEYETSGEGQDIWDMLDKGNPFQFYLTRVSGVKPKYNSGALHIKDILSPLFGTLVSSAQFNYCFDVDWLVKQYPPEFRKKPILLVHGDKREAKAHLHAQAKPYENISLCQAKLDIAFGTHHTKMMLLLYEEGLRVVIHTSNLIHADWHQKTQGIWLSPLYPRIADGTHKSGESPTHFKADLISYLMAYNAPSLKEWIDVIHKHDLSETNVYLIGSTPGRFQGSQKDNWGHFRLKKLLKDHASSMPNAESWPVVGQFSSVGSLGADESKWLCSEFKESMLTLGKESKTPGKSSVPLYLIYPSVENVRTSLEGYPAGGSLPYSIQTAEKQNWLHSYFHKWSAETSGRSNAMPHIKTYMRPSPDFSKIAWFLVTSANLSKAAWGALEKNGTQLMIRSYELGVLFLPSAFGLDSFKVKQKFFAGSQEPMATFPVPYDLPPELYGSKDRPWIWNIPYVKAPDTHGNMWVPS
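Steps: enzyme plus compound, 15 min RT; add biotin/phosphotyrosine-FITC oligonucleotide (15 nM final), react 5 min; add donor/acceptor beads (10 ug/ml final), 10 min; read AlphaScreen. Tdp1 at 1 nM final.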
IL1B secr inh: inflammasome signaling inhibition, IL-1 beta readout; THP-1 LPS/ATP IL-1B secretion, AlphaLISA, 16 h; hits give low values; activity change, % at 57.5 µM; 360,000 compounds, 4.7% hits; in the data active means activity change below about -50%; inconclusive means mostly about -30% to -49%
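Secreted IL-1B measured by AlphaLISA bead assay after 16 h compound exposure of THP-1 cells; compounds (final up to 57.5 uM) added 1 h before LPS (250 ng/mL) and ATP (1.25 mM) stimulation; lower signal means less secretion.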
TDP1 cell CPT: DT40-hTDP1 cell growth loss with CPT. AID 686979. 420,000 compounds, 12% hits. Potency, µM (top dose mostly 46.2 µM), most hits filed as inhibitors. chicken DT40 Tdp1-/-;hTDP1 cells + 20 nM CPT, ATP luminescence, 48 h; further: nearly all actives have a fitted effect of over 55% in size
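Chicken DT40 Tdp1-/- cells stably complemented with human TDP1 were seeded at 400 cells/well in medium containing 20 nM camptothecin, exposed to pin-transferred compounds, and grown at 37 °C for at least 48 hr. Viability was read as ATP luminescence.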
Six1-Eya2 blk: Six1/Eya2 interaction inhibition; Q15475+O00167; AlphaScreen GST-Six1/His-Eya2 binding, biochemical; hits give low values; activity change, % (concentration not given with the values); 360,000 compounds, 0.56% hits; in the data active means activity change below about -65%; inconclusive means mostly about -30% to -63%
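Homogeneous AlphaScreen proximity assay pairing GST-Six1 with His-tagged Eya2 (added as 5X mix: 250 nM and 500 nM) in 50 mM Tris pH 8.0, 300 mM NaCl, 1 mM TCEP. Glutathione donor and nickel acceptor beads; 1 h, 37 °C, dark.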
Numbers stand for hits; . = inactive; ? = inconclusive; / = not tested or not shown; [ ] = dose if it differs, or a comment. Unless noted, the call rests on the fitted dose curve; in most records, active means well fitted curve in the direction sought with a large enough effect; inconclusive means small, poorly fitted or top-dose-only effect, or another doubt; inactive means no such curve, though single readings can be large; an effect the other way counts as inactive or inconclusive.

SMILES	CtBP-E1A blk	DT40 TDP1 no CPT	TDP1 inh	IL1B secr inh	TDP1 cell CPT	Six1-Eya2 blk
CNC[C@H](CC1CCCCC1)NC[C@H](Cc1ccccc1)NCCC12CC3CC(CC(C3)C1)C2	.	13µM	/	-100	7.3µM	.
Cc1cccc(C)c1NC(=O)Cn1cc(C=O)c2ccccc21	.	8.2µM	.	.	20.6µM	.
O=c1c([N+](=O)[O-])c(N2CCOCC2)c2ccccc2n1-c1ccccc1	.	.	.	.	?	.
O=C(N/N=C/c1c(O)ccc2ccccc12)c1ccc(Br)o1	?	4.6µM	?	.	5.2µM	?
COC(=O)c1cnn(-c2ccc(F)cc2F)c1/C=N/NC(=S)NC(C)(C)C	.	?	.	.	?	.
COC(=O)Nc1ccc(S(=O)(=O)N2CCC(Cc3ccccc3)CC2)cc1	.	21µM	.	?	?	.
Cc1ccc(Cn2c(-c3ccccc3)nc3ccccc32)cc1	/	?	.	/	?	/
O=C(COC(=O)c1cccc(S(=O)(=O)N2CCc3ccccc32)c1)Nc1ccc(Cl)cn1	/	.	.	.	.	.
CCc1nc(Nc2ccc(O)cc2)c2oc3ccccc3c2n1	.	?	/	-89	?	.
COc1ccc([C@H]2C[C@H](n3cc(COC(=O)c4ccccc4)nn3)[C@@H](O)CN2C(=O)C2CCCCC2)cc1	.	.	/	.	.	.
NC[C@H](Cc1ccccc1)NCCCCC1CCCCC1	.	?	.	.	.	.
CCN(CC)CCN1CNC(=S)N(c2ccccc2OC)C1	.	.	.	/	.	.
CC(=O)Nc1ccc(NC(=O)C(C)OC(=O)/C=C/c2cn(-c3ccccc3)nc2-c2cccnc2)cc1 (stereo not given)	.	20.6µM	.	?	?	.
Nc1nonc1C(=O)NCCNCc1c(OCc2ccccc2F)ccc2ccccc12	.	11µM	.	-81	11µM	.
C/C(=N\OCC(=O)Nc1ccc(OC(F)(F)F)cc1)c1ccc2c(c1)OCCO2	.	?	.	-69	.	.
O=C(c1cc2ccccc2oc1=O)N(Cc1cccc(Cl)c1)C1CCS(=O)(=O)C1 (stereo not given)	/	.	.	/	.	/
COc1ccc(CNC(=O)c2cc3sccc3n2C)cc1	/	.	.	/	.	/
COC(=O)N/N=C(C)/C=C/c1ccccc1	.	.	/	.	.	.
COc1ccc2c(c1)c(CC(=O)Nc1ccccc1OC)c(C)n2C(=O)c1ccc(Cl)cc1	.	?	.	.	?	.
Cn1c(=S)c2[nH]c(SCc3cccnc3)nc2n(C)c1=O	.	?	/	.	?	.
OC(c1ccccc1)(c1ccccc1)C1CCN(CCCOc2cccc(OC(F)(F)F)c2)CC1	.	16µM	/	-51	16µM	.
Cc1ccc(-c2nc(SCC(=O)NCC3CCCO3)c(-c3ccc(C)cc3)[nH]2)cc1 (stereo not given)	.	?	.	.	?	.
COc1ccc(C2=Nc3ccccc3NC(=O)C2N(CCc2cc(OC)cc(OC)c2)C(C)=O)cc1 (stereo not given)	.	?	/	?	23.1µM	.
Cc1ccc(NC(=O)COC(=O)CCn2c(C)csc2=O)cc1S(=O)(=O)N1CCOCC1	.	.	.	.	.	.
Cc1cc2cc(CN(CC3CCCO3)C(=S)NCc3ccco3)c(=O)[nH]c2cc1C (stereo not given)	.	16µM	.	-75	?	.
SMILES	CtBP-E1A blk	DT40 TDP1 no CPT	TDP1 inh	IL1B secr inh	TDP1 cell CPT	Six1-Eya2 blk
COc1ccc(/C=C/c2onc(C)c2S(=O)(=O)N2CCC(C(=O)N3CCCCC3)CC2)cc1	/	?	.	/	?	/
Cc1ccc(S(=O)(=O)/N=C2\C=C(NS(=O)(=O)c3ccccc3)C(=O)c3ccccc32)cc1	.	26µM	/	.	21µM	?
Cc1cc(NC(=O)CCC(=O)N(CC(C)C)C(C(=O)NC(C)(C)C)c2ccccc2Cl)no1 (stereo not given)	.	.	.[0.0935 µM]	.	.	.
CCc1ccccc1N1CC(c2nc3ccccc3n2Cc2cccc(C)c2)CC1=O (stereo not given)	/	13µM	.	/	10µM	/
Fc1ccc(CNc2ccn3nc(-c4ccccc4)cc3n2)cc1	.	?	/	.	?	.
Cc1c(C(=O)NCCCN2CCOCC2)oc2c1C1(CCC2)SCCS1	.	23µM	.	.	12µM	.
O=C(NCc1cccnc1)C(=O)Nc1nc(C23CC4CC(CC(C4)C2)C3)cs1	.	16µM	/	.	?	.
COc1ccc(NC(=S)NC(=O)/C=C/c2cccs2)cc1	.	?	.	.	?	.
C=C1N(C)c2cc([N+](=O)[O-])c(N)cc2C1(C)C	.	.	.	-53	.	?
COc1ccc(C(C)(O)c2nc(-c3ccccc3)cs2)cc1 (stereo not given)	.	13µM	/	.	18µM	.
O=C(N/C(=C\c1ccc([N+](=O)[O-])cc1)C(=O)N1CCCCC1)c1ccccc1	.	?	.	.	?	.
COc1ccc(-c2cnnc(N/N=C/c3ccc(-c4ccc([N+](=O)[O-])cc4)o3)n2)cc1	.	1.46µM	.	.	1.16µM	.
Cc1ncc(C)c2c([N+](=O)[O-])cccc12	.	23µM	/	?	.	.
COc1cc(C2c3c(-c4c(C)cc(C)cc4O)n[nH]c3C(=O)N2CCCOC(C)C)cc(OC)c1OC (stereo not given)	/	.	.	/	?	/
O=C(CSCc1ccccc1)N1CCN(c2ccc(F)cc2)CC1	.	?	.	?	13µM	.
O=C(NCc1ccccc1)c1cc2ccc3cccnc3c2[nH]1	/	?	.	/	?	/
COc1cc(OC)c(-c2nn3c(-c4ccco4)nnc3s2)cc1OC	?	15µM	.	.	?	?
Cc1cc(C)c(/C=C/c2onc(C)c2S(=O)(=O)N2CCC(C(=O)Nc3cccc(C)c3C)CC2)c(C)c1	/	6.5µM	.	/	5.2µM	/
CCOC(=O)c1c(C)oc2nc(C)nc(NCCc3ccc(OCC)cc3)c12	/	5.17µM	.	/	6.51µM	/
OCCC1CN(Cc2cnc(-c3ccccc3)s2)CCN1C1CCCCC1 (stereo not given)	.	?	.	.	.	.
COc1ccc(C)cc1N(CC(=O)NCCSCc1cccc(Cl)c1)S(C)(=O)=O	.	?	/	.	16.4µM	.
CCOc1ccc(-n2ccnc(SCC(=O)NCc3cccc(OC)c3)c2=O)cc1	.	23µM	.	.	18µM	.
CC(C)OC(=O)CCC(=O)Nc1nc2ccccc2s1	.	.	.	.	.	.
S=c1[nH]nc(-c2ccccc2Cl)n1CC1CCCO1 (stereo not given)	.	.	.	.	.	.
Cn1c(C(=O)N2CCN(c3ccc(Cl)cc3)CC2)cc2c(=O)[nH]c3ccccc3c21	.	21µM	.	?	?	.
CCOCc1nnc(NC(=O)c2ccc(OC)cc2)s1	.	.	.	.	.	.

Screening data (PubChem)
